Sampled rows, rich in hits. Any-hit rate of the full collection: about 2.8%.
D3 antag – blocks the human D3 dopamine receptor; AID 652054; P35462; hit rate 2.5% among 360,000; max response, negative = inhibition, %; D3R cells, DiscoveRx beta-arrestin luminescence, antagonist mode; active compounds read low; in the data active = max response below about -50%; inconclusive = no clear call, values can overlap the other calls; also: % is scaled to controls: 0 for no effect and ±100 for the full control effect
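Cells expressing the human receptor were seeded at 1500 cells/well, incubated overnight at 37 degrees C in 5% CO2, then exposed to library compounds with dopamine controls for 90 minutes at 37 degrees C before luminescent detection.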
DRD3 agonist – D3 dopamine receptor (human) agonism | P35462 | max activation, % | D3R DiscoveRx beta-arrestin cells, luminescence, 90 min | hit rate 0.58% among 410,000; in the data active = max activation above about 30%; also: 0% is about no effect
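Cells at 1500/well, incubated overnight, then treated with pinned compounds (dopamine as control) for 90 min at 37 degrees C. DiscoveRx reagent added for 30 - 60 minutes at room temperature; luminescence read.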
PI4K2A block – PI4K2A (human) kinase inhibition. activity change, negative = inhibition, % at 76.9 µM. Q9BTU6. hit rate 0.13% among 420,000. purified PI4K2A, ADP-Glo luminescence, 1 h; active compounds read low; in the data active = activity change below about -50%; inconclusive = mostly about -30% to -49%;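 also: -100% = wells without enzyme as full effect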
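PI4K2A activity was measured by ADP-Glo luminescence: enzyme (4 ug/mL stock) and phosphatidylinositol (1.2 mM stock) in Tris pH 7.5/MgCl2/EGTA/Triton X-100 buffer were reacted with ATP (300 microM stock) for one hour at ambient temperature.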
pAkt inh – blocks phosphorylation of Akt; Neuro2A IGF-stimulated pAkt S473 HTRF, 20 min; active compounds read low; activity change, % for hits at 50 µM; hit rate 0.32% among 360,000; AID 651550; in the data active = activity change below about -80%; inconclusive = mostly about -51% to -80%; also: % is scaled to controls: 0 for no effect and ±100 for the full control effect
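Single-point screen (50 µM final compound) in Neuro2A cells stimulated 20 min with 6 nM IGF at 37 deg C. After lysis, Ser473-phosphorylated Akt read by HTRF (ex 330 nm, em 615/665 nm) as the 665/615 ratio.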
LDHA inh – blocks human lactate dehydrogenase A; hit rate 0.15% among 480,000; P00338; AID 1347041; purified LDHA, NADH/diaphorase-resazurin fluorescence; active compounds read low; activity change, % (values are at about 110 or 230 µM); in the data active = activity change below about -30%; inconclusive = mostly about -25% to -30%;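 also: plate controls were DMSO wells for no effect and wells without enzyme for full effect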
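Remaining NADH was detected by diaphorase (0.133 mg/mL) converting 37 µM resazurin to fluorescent resorufin, read at 0 and 20 minutes. The preceding 5-minute room-temperature reaction used 2 nM LDHA, 0.2 mM sodium pyruvate and 0.06 mM NADH at pH 7.4.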
RGS4 inhibitor – human RGS4 inhibition | P49798 | Transcreener GDP fluorescence polarization, RGS4-accelerated GTP hydrolysis | Potency, µM (top dose mostly 114 µM), without a hit: at the highest dose activity change, negative = inhibition, hits mostly inhibitors | hit rate 0.039% among 390,000; active = well fitted inhibition curve with a large enough effect; inconclusive = small, poorly fitted or top-dose-only effect; inactive = no such curve, though single readings can be large or run the other way; also: potency is read from the fitted curve at half-maximal effect; % is scaled to controls: 0 for no effect and ±100 for the full control effect; nearly all actives have a fitted effect of over 75% in size
Target sequence (P49798 whole entry, looked up): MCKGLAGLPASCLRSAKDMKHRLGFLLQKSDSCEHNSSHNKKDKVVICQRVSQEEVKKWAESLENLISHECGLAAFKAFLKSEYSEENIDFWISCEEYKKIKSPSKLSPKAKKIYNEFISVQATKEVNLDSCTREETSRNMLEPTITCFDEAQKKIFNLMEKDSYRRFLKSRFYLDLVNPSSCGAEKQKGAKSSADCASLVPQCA
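MLSMR compounds (23 nl, pin-transferred) preincubated 10 min at room temperature with a 500nM (2x) first reagent, then RGS4 at 900nM (2x) plus Transcreener GDP mix added; fluorescence polarization (620/688 nm) read before and after 90 min at 30 °C.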
* hit, by the source's call; i = inactive; ? = inconclusive; · = no result given; [ ] = remark or other dose.

SMILES	D3 antag	DRD3 agonist	PI4K2A block	pAkt inh	LDHA inh	RGS4 inhibitor
COC(=O)C1CN(C#N)N(c2ccc(Cl)cc2)C12c1ccccc1-c1ccccc12 (centres undefined)	-76*	-4	5	i	-4	?
COc1c(/C=C(\C)[N+](=O)[O-])cc2c(c1OC)OCO2	·	·	·	·	-1	·
C[C@]12CC[C@@H](O)CC1=CCC1C2CC[C@@]2(C)C1CC[C@@H]2N (some centres undefined)	1	13	5	i	-4	4%
COc1ccc2c(c1O)-c1c(OC)c(OC)cc3c1[C@H](C2)N(C)CC3	0	0	2	i	2	-8%
N#Cc1cn(C2OC(CO)C(O)C2O)c2ncnc(N)c12 (centres undefined)	9	-13	-51*	i	-12	-35%
COC(=O)C1=C(c2c(C)noc2C)C[C@@H]2CC[C@H]1N2C(=O)N1CCCC1	6	58*	6	i	0	7%
C=CCNC(=O)NC(=O)COC(=O)c1cn(C)c2ccccc12	·	·	·	·	3	·
COc1ccc(CC(=O)N(CCN(C)C)CC2CCCN(Cc3ccccc3F)C2)cc1 (centres undefined)	-6	-9	-1	i	-6	9%
CNc1ccc2nc3ccccc3[n+](C)c2c1	-59*	-11	?	i	7	?
CN1C[C@H](CNC(=O)OCc2ccccc2)C[C@@H]2c3cccc4c3c(cn4C)C[C@H]21	-117*	-49	1	i	1	?
CC(NC(=O)Cn1cc(C(=O)c2ccccc2)c2ccccc21)c1ccccc1 (centres undefined)	·	·	·	·	6	·
COc1cc(C)c(CN2CCN(c3ccccc3)CC2)cc1C	-65*	-52	4	i	-15	25%
CC(=O)c1cccc(OCC(O)CN2CC=C(c3ccccc3)CC2)c1 (centres undefined)	9	73*	8	i	-13	-1%
NC(=O)c1ccc(OCC(O)CN2CC=C(c3ccc(F)cc3)CC2)cc1 (centres undefined)	·	·	-3	·	·	4%[56.9 µM]
CCn1cc(C(=O)Nc2cccc3ncccc23)c2ccccc21	·	·	·	·	32	·
COc1ccc(-c2c(C)oc3cc(OC(=O)N(C)C)ccc3c2=O)cc1	·	·	·	·	0	·
CCC(CC)COC(=O)C1=C(C)N[C@]2(C)C[C@H]1c1ccccc1O2	·	·	·	·	10	·
CCOC(=O)C1=C(N)Oc2c(c(=O)oc3ccccc23)C12C(=O)Nc1ccc(Br)cc12 (centres undefined)	·	·	·	·	17	·
O=c1[nH]c2ccccc2n1C1CCN(C(c2cc3ccccc3o2)c2nnnn2-c2ccc3c(c2)OCCO3)CC1 (centres undefined)	83	43*	2	i	-3	·
COc1ccc2c(c1OC)CN1CCc3cc4c(cc3[C@H]1C2)OCO4	-113*	-65	-2	i	1	12%
NC(=O)c1cn(C2CCCCC2)c2ccccc2c1=O	21	1	1	i	-10	-3%
COc1ccccc1N1C(=O)NC(=O)/C(=C/c2ccc3c(c2)Cc2ccccc2-3)C1=O	-14	-10	-20	i	-33*	?
CCn1nc(-c2ccccc2)nc2c(=O)n(C)c(=O)nc1-2	?	-14	-57*	i	29	-32%
CCOC(=O)C1=C(C)OC(N)=C(C(=O)OC(C)(C)C)C12C(=O)Nc1ccccc12 (centres undefined)	·	·	·	·	-1	·
O=P(c1ccccc1)(c1ccccc1)N(c1ccccc1)c1ccccc1	-54*	-9	0	i	-7	?
N#Cc1ccc(NC(=O)CCC2CCCCC2)cc1Cl	·	·	·	·	13	·
Cc1ccc(N2C(=O)NC(=O)/C(=C\c3cc(C)n(-c4cc(C(=O)O)cc(C(=O)O)c4)c3C)C2=O)cc1	-54*	-4	-6	i	0	-2%
